The source of these data is PubChem BioAssay (NCI).

This is part of a sample that, as a whole, favours compounds with a hit. Of some 83,000 tested, about 20% had one in any assay.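 In brief: 96-well plates, 48 h treatment, single concentration, percent growth endpoint.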 Values without a mark were called inactive. Calls of active or inactive are those of the source. How the source made its calls: active means growth percent below 10; inactive means the rest.

The first assay concerns SW-620 colon. Description: NCI-60 one-dose screen, 48 h (100 = growth as untreated, 0 = no growth, -100 = all killed). Conditions: 10 µM unless noted.
For `O=[As](O)(O)c1ccccc1[As](=O)(O)O`, the growth was 112%. As for `Clc1ccc(COC(Cn2ccnc2)c2ccc(Cl)cc2Cl)cc1` (stereo not drawn), the growth was 34.3%. On the same count and under the same terms, in the case of `CN(C)C(=O)Oc1ccccc1` it was 93.8%.

For `CC[C@H](C)[C@H](NC(=O)C12C3C4C1C1C2C3C41NC(C)=O)C(=O)N(C)[C@H](C[C@@H](OC(C)=O)c1nc(C(=O)N[C@@H](Cc2ccccc2)C[C@H](C)C(=O)OC)cs1)C(C)C` (stereo partly drawn), the growth is 21%.

Consider `COc1ccc(C(=O)c2sc3nc4c(cc3c2N)N2CCC4CC2)cc1OC`, for which the growth is 126%. On the same count and under the same terms, then `CCC(CC)CC1(C)CC2(C)CCOC2OO1` (stereo not drawn), with 104%; and `ClCCN(CCCl)c1ccc(/C=N\N=C\c2ccc(N(CCCl)CCCl)cc2)cc1`, with 36.8%; and `CCOC(=O)C(Cc1ccc(N(CCCl)CCCl)cc1)NC(=O)C(CC(C)C)NC(C)=O` (stereo not drawn), with 9.17% (active). Turning to `CNCc1cccnc1`, the growth is 107%. Same read-out and setting: then `C=CCc1cc2c(cc1OCC)OCO2`, with 102%; and `N#Cc1c(Br)n(C2OC(CO)C(O)C2O)c2ncnc(N)c12` (stereo not drawn), with 30.5%. Turning to `O=P(N1CC1)(N1CC1)N1CCc2ccccc21`, the growth is 101%.

Regarding `Oc1ccc2c3c1OC1[C@@H](O)CC[C@@]4(O)[C@@H](C2)N(CC2CCC2)CC[C@]314` (stereo partly drawn), the growth is 104%. Same read-out and setting: in the case of `N#CC1(C#N)C(c2ccc(N(CCCl)CCCl)cc2)OC23CCCCC2C1(C#N)C(=N)O3` (stereo not drawn) it was 88.6%; in that of `COC(=O)[C@@H](C)C[C@H](Cc1ccccc1)NC(=O)c1nc([C@@H](C[C@H](C(C)C)N(C)C(=O)[C@@H](NC(=O)[C@H]2CC(=O)CCN2C)C(C)C)OC(C)=O)sc1C(C)C`, 24.2%; in that of `CNC(=O)Oc1ccc(C(C)(C)C)cc1OC(=O)NC`, 94.8%.

Regarding `COc1cc2c(cc1OCCCCn1c(-c3cccs3)nc3ccccc31)N=C[C@@H]1CCCN1C2=O`, the growth was 2.49% (active).

With `CC[C@H](C)[C@H](NC(=O)C12C3C4C1C1C2C3C41NC)C(=O)N(C)[C@H](C[C@@H](OC(C)=O)c1nc(C(=O)N[C@@H](Cc2ccccc2)C[C@H](C)C(=O)OC)cs1)C(C)C` (stereo partly drawn), the growth was 21.6%. For `COc1ccc(N(CC(=O)NCCC[Te]c2ccccc2)C(=O)CCSC2=C(C)C(=O)c3ccccc3C2=O)cc1`, the growth was 5.47% (active). Still for that read-out and setting: then `NC(=Nc1ccccc1)N[N+](=O)[O-]`, with 97.8%; and `C[S+]1C=Cc2ccccc2C1c1ccc(Cl)cc1` (stereo not drawn), with 112%. On the same count and under the same terms, then `CC(C)[C@]12O[C@H]1[C@@H]1O[C@]13[C@]1(O[C@H]1C[C@H]1c4c(C(=O)c5ccccc5)oc(OC(=O)c5ccccc5)c4CC[C@@]13C)[C@@H]2O`, with -3.73% (active).

For the molecule `O=C1C=C2C(=CCOC2O)O1` (stereo not drawn), the growth is -47.3% (active). On the same count and under the same terms, then `Clc1ccc(N2COOC3(OOC2)C2CC4CC(C2)CC3C4)cc1`, with 75.3%. Still for that read-out and setting: then `Nc1ccc2c(c1)Cc1cc(Br)ccc1-2`, with 108%. On the same count and under the same terms, in the case of `O=c1[nH]c2ccc([N+](=O)[O-])cc2c(=O)o1` it was 105%. For the molecule `CN1CC(CNC(=O)OCc2ccccc2)CC2c3cccc4c3c(cn4C)CC21` (stereo not drawn), the growth was 35.9%. On the same count and under the same terms, in the case of `NC(=O)c1c(Br)n(C2OC(CO)C(O)C2O)c2ncnc(N)c12` (stereo not drawn) it was 1.1% (active); in that of `COC(=O)CCC1=C(C)c2cc3[n-]c(cc4nc(cc5[n-]c(cc1n2)c(CCC(=O)OC)c5C)C=C4C)cc3C.[Cd+2]`, 25.3%. On the same count and under the same terms, in the case of `CCCC(C)C1(CC)C(=O)NC(=O)N(C)C1=O` (stereo not drawn) it was 101%; in that of `CC(=O)c1ccc(C(=O)NCC2CCC3(CC2)OOC2(CCCCC2)OO3)cc1`, 22.1%.

In a further assay the test system is MCF7 breast. The description is as above. Conditions: 10 µM unless noted.
Consider `O=[As](O)(O)c1ccccc1[As](=O)(O)O`, for which the growth was 98%. For `Clc1ccc(COC(Cn2ccnc2)c2ccc(Cl)cc2Cl)cc1` (stereo not drawn), the growth is 57.9%. The same measure, in the same setting: in the case of `CN(C)C(=O)Oc1ccccc1` it was 104%; in that of `CC[C@H](C)[C@H](NC(=O)C12C3C4C1C1C2C3C41NC(C)=O)C(=O)N(C)[C@H](C[C@@H](OC(C)=O)c1nc(C(=O)N[C@@H](Cc2ccccc2)C[C@H](C)C(=O)OC)cs1)C(C)C` (stereo partly drawn), 15.2%; in that of `COc1ccc(C(=O)c2sc3nc4c(cc3c2N)N2CCC4CC2)cc1OC`, 84.5%. On to `CCC(CC)CC1(C)CC2(C)CCOC2OO1` (stereo not drawn), for which the growth was 104%.

Regarding `ClCCN(CCCl)c1ccc(/C=N\N=C\c2ccc(N(CCCl)CCCl)cc2)cc1`, the growth was 35.1%.

Take `CCOC(=O)C(Cc1ccc(N(CCCl)CCCl)cc1)NC(=O)C(CC(C)C)NC(C)=O` (stereo not drawn): the growth is 21.3%. The same measure, in the same setting: then `CNCc1cccnc1`, with 105%. The same measure, in the same setting: in the case of `CCN(CCO)C(Cc1ccccc1)c1ccccc1` (stereo not drawn) it was 94%; in that of `C=CCc1cc2c(cc1OCC)OCO2`, 90.9%. Same read-out and setting: in the case of `N#Cc1c(Br)n(C2OC(CO)C(O)C2O)c2ncnc(N)c12` (stereo not drawn) it was 3.47% (active). Consider `NC(=S)c1cn(C2OC(CO)C(O)C2O)c2ncnc(N)c12` (stereo not drawn), for which the growth is 2.36% (active). Same read-out and setting: then `O=P(N1CC1)(N1CC1)N1CCc2ccccc21`, with 86.5%; and `Oc1ccc2c3c1OC1[C@@H](O)CC[C@@]4(O)[C@@H](C2)N(CC2CCC2)CC[C@]314` (stereo partly drawn), with 92.5%; and `COC(=O)[C@@]1(O)C[C@H]2O[C@]1(C)n1c3ccccc3c3c4c(c5c6ccccc6n2c5c31)C(=O)NC4`, with -40.7% (active).

`ClCCN(CCCl)c1ccc(OCc2ccccc2)cc1`: the growth is 31.7%. Still for that read-out and setting: in the case of `N#CC1(C#N)C(c2ccc(N(CCCl)CCCl)cc2)OC23CCCCC2C1(C#N)C(=N)O3` (stereo not drawn) it was 49.3%; in that of `COC(=O)[C@@H](C)C[C@H](Cc1ccccc1)NC(=O)c1nc([C@@H](C[C@H](C(C)C)N(C)C(=O)[C@@H](NC(=O)[C@H]2CC(=O)CCN2C)C(C)C)OC(C)=O)sc1C(C)C`, 24.6%; in that of `Nc1ccc2c(c1)oc1ccccc12`, 83.2%. The same measure, in the same setting: then `CNC(=O)Oc1ccc(C(C)(C)C)cc1OC(=O)NC`, with 93.9%; and `COc1cc2c(cc1OCCCCn1c(-c3cccs3)nc3ccccc31)N=C[C@@H]1CCCN1C2=O`, with -15.2% (active); and `CC[C@H](C)[C@H](NC(=O)C12C3C4C1C1C2C3C41NC)C(=O)N(C)[C@H](C[C@@H](OC(C)=O)c1nc(C(=O)N[C@@H](Cc2ccccc2)C[C@H](C)C(=O)OC)cs1)C(C)C` (stereo partly drawn), with 17.2%. As for `COc1ccc(N(CC(=O)NCCC[Te]c2ccccc2)C(=O)CCSC2=C(C)C(=O)c3ccccc3C2=O)cc1`, the growth was -22.3% (active). For `NC(=Nc1ccccc1)N[N+](=O)[O-]`, the growth is 100%.

Turning to `C[S+]1C=Cc2ccccc2C1c1ccc(Cl)cc1` (stereo not drawn), the growth is 84.5%. `CC(C)[C@]12O[C@H]1[C@@H]1O[C@]13[C@]1(O[C@H]1C[C@H]1c4c(C(=O)c5ccccc5)oc(OC(=O)c5ccccc5)c4CC[C@@]13C)[C@@H]2O`: the growth is 12.5%. The same measure, in the same setting: in the case of `CN(C)CC(C(=O)Cc1ccccc1)c1ccccc1` (stereo not drawn) it was 1.13% (active); in that of `O=C1C=C2C(=CCOC2O)O1` (stereo not drawn), 13.3%; in that of `Clc1ccc(N2COOC3(OOC2)C2CC4CC(C2)CC3C4)cc1`, 71.7%. Same read-out and setting: then `Nc1ccc2c(c1)Cc1cc(Br)ccc1-2`, with 64.7%. On the same count and under the same terms, then `CN1CC(CNC(=O)OCc2ccccc2)CC2c3cccc4c3c(cn4C)CC21` (stereo not drawn), with -55.3% (active); and `NC(=O)c1c(Br)n(C2OC(CO)C(O)C2O)c2ncnc(N)c12` (stereo not drawn), with -18.6% (active); and `Cc1cc(N(CCCl)CCCl)ccc1/C=N\NC(=O)c1ccncc1`, with 62%.

Regarding `COC(=O)CCC1=C(C)c2cc3[n-]c(cc4nc(cc5[n-]c(cc1n2)c(CCC(=O)OC)c5C)C=C4C)cc3C.[Cd+2]`, the growth was 26.9%.

Consider `CCCC(C)C1(CC)C(=O)NC(=O)N(C)C1=O` (stereo not drawn), for which the growth is 103%. Same read-out and setting: in the case of `CC(=O)c1ccc(C(=O)NCC2CCC3(CC2)OOC2(CCCCC2)OO3)cc1` it was 81.7%.
